The structures appear in SMILES notation. Calls of active or inactive are those of the source.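 The calls were made as follows: active = viability loss from added drug above about 55%, and viability with drug at most 40%, in both replicates (limit read from the data, passing the limit was not always enough); inconclusive = both conditions met in only one replicate; inactive = neither replicate meets both conditions.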

One experiment in a line: MRP1 drug-resistance reversers in H69AR cells – cell-based, doxorubicin co-treatment, pilot screen (AID 601). The settings on record: H69AR cells + 2 uM doxorubicin, CellTiter-Glo, 72 h; at 10 µM; stronger effect = higher value. In general terms: ATP-based viability assays read luminescence as a measure of living cells.
Consider `COc1cccc(-n2ccnc2SCC(=O)N2CCc3ccccc32)c1`, for which the differential viability (reversal) is -5.1% (inactive).

On to `C=CCc1cc(C(=O)N2CCCCC2)ccc1O`, for which the differential viability (reversal) is -15.2% (inactive).

Take `CCN(CC)c1ccc(-c2nn3c(-c4cccnc4)nnc3s2)cc1`: the differential viability (reversal) was -4.5% (inactive).

Consider `Cc1ccc(NC(=O)CSc2nnc(-c3ccncc3)n2C)cc1C`, for which the differential viability (reversal) was 3.42% (inactive).

In the case of `O=C(Nc1ccc(Br)cc1F)c1sccc1-n1cccc1`, the differential viability (reversal) is 1.42% (inactive).

With `Cc1nc(CNS(=O)(=O)c2ccc3c(c2)OCCO3)cs1`, the differential viability (reversal) is -0.265% (inactive).

Take `CCOC(=O)c1[nH]c(C)c(C(=O)NCC2CCCO2)c1C` (stereo not given): the differential viability (reversal) is 9.65% (inactive).

`N#CC1=C(N)N(c2ccccc2)C2=C(C(=O)CCC2)C1c1cccs1` (stereo not given): the differential viability (reversal) is 46.8% (inactive).

On to `COc1cccc(C(=O)n2cnnc2N)c1OC`, for which the differential viability (reversal) was 6.76% (inactive).

As to `COC(=O)c1cc2oc(C)cc2n1CC(=O)Nc1ccc(C)c(C)c1`, the differential viability (reversal) is -3.33% (inactive).

In the case of `O=C(CSCc1cnn(-c2ccccc2)c1-n1cccc1)NCC1CCCO1` (stereo not given), the differential viability (reversal) was -10.7% (inactive).

Regarding `N=c1c(C(=O)NCc2ccc3c(c2)OCO3)cc2c(=O)n3ccccc3nc2n1Cc1cccnc1`, the differential viability (reversal) is -0.53% (inactive).

Take `Cc1cc(Br)ccc1NC(=O)CCN1C(=O)c2ccncc2C1=O`: the differential viability (reversal) is 3.85% (inactive).

For the compound `O=C1N2c3ccccc3CCc3cccc(c32)C1(O)C(F)(F)F` (stereo not given), the differential viability (reversal) is 0.66% (inactive).

For the compound `Cn1c(SCC(=O)Nc2ccc3c(c2)oc2ccccc23)nnc1-c1ccccc1`, the differential viability (reversal) was -7.74% (inactive).

Turning to `CCOc1ccc(S(=O)(=O)Nc2cccc(Cl)c2)cc1`, the differential viability (reversal) was -41.9% (inactive).

`Nn1c(CSc2nc3ccccc3o2)nnc1CSc1nc2ccccc2o1`: the differential viability (reversal) was 24.1% (inactive).

In the case of `CC1=C(C(=O)OC2CCCCC2)C(c2cccnc2)n2ncnc2N1` (stereo not given), the differential viability (reversal) was -8.64% (inactive).

In the case of `COC(=O)c1ccccc1NC(=O)C1CC(=O)N(c2ccccc2)C1` (stereo not given), the differential viability (reversal) is 20.8% (inactive).

Regarding `O=C(c1ccc2c(c1)OCCO2)C1CCN(C(=O)c2ccc(F)cc2)CC1`, the differential viability (reversal) is -16.2% (inactive).

Turning to `Cc1nc(=S)n(-c2ccccc2)[nH]1`, the differential viability (reversal) is 2.28% (inactive).

For `CC(C)CC(=O)Nc1ccccc1-c1nnn(CC(=O)N2CCOCC2)n1`, the differential viability (reversal) is -1.72% (inactive).

With `O=C(c1ccccc1)N1CCCCC(Sc2nnnn2-c2ccccc2)C1=O` (stereo not given), the differential viability (reversal) is 12.6% (inactive).

For `CC(=O)Nc1ccccc1OCc1nnc(-c2cccs2)o1`, the differential viability (reversal) is 15.9% (inactive).

On to `CCOc1ccc(CN2CCN(c3cc(C)nc4c5c(C)cc(C)nc5nn34)CC2)cc1`, for which the differential viability (reversal) was -3.18% (inactive).

Consider `CCSc1nnc2c(n1)OC=Nc1ccc(Br)cc1-2`, for which the differential viability (reversal) was 12.9% (inactive).

`Cc1ccc2nc(SCC(=O)NCc3ccco3)c(C#N)cc2c1`: the differential viability (reversal) is -7.5% (inactive).

For `CCN(CC)c1ccc2cc(NC(=O)CCC(=O)O)c(=O)oc2c1`, the differential viability (reversal) is -12.2% (inactive).

With `COc1ccc(CN(CC(=O)NCc2ccco2)C(=O)CCC(=O)Nc2nccs2)cc1`, the differential viability (reversal) is 11% (inactive).

Take `CC(=O)c1cccc(NC(=O)N2C3CCC2CC(O)(c2cccnc2)C3)c1` (stereo not given): the differential viability (reversal) was 9.59% (inactive).

Turning to `Cc1nc2scc(-c3cccs3)c2c(=O)n1-n1cccc1`, the differential viability (reversal) is 14.4% (inactive).

Regarding `NC1=NC(c2ccc(Br)cc2)n2c(nc3ccccc32)N1` (stereo not given), the differential viability (reversal) is 4.81% (inactive).

As to `CSCC[C@@H](Nc1nc(-c2ccccc2)nc2c1oc1ccccc12)C(=O)O`, the differential viability (reversal) is -1.28% (inactive).

In the case of `Cc1csc(SCC(=O)NC(=O)NCc2ccccc2)n1`, the differential viability (reversal) is -0.125% (inactive).

Take `CCSc1ncc(C#N)c(=O)[nH]1`: the differential viability (reversal) was -2.66% (inactive).

In the case of `CCSc1nnc(NC(=O)CSc2ncccn2)s1`, the differential viability (reversal) was 22.3% (inactive).

For the compound `COc1ccc(N2CCN(CCCNC(=O)C3(S(=O)(=O)c4ccc(Cl)cc4)CC3)CC2)cc1`, the differential viability (reversal) is -13.1% (inactive).

Consider `COc1ccc(OC)c(C2=NOC(C(=O)NCCN3CCOCC3)C2)c1` (stereo not given), for which the differential viability (reversal) is 5.3% (inactive).

As to `COc1ccc(CN2CC(C(=O)NCc3ccccn3)CC2=O)cc1` (stereo not given), the differential viability (reversal) is 9.59% (inactive).

Consider `c1ccc(-n2ncc3c(N4CCCCC4)ncnc32)cc1`, for which the differential viability (reversal) is 4.94% (inactive).

Staying with this experiment, now noted: H69AR cells + 2 uM doxorubicin, CellTiter-Glo, 72 h; measured here: viability with 2 uM doxorubicin; at 10 µM; stronger effect = lower value.
In general, viability refers to a read-out of living cells in per cent, often relative to untreated cells. In the case of `COc1cccc(-n2ccnc2SCC(=O)N2CCc3ccccc32)c1`, the viability was found to be 107%.

Turning to `C=CCc1cc(C(=O)N2CCCCC2)ccc1O`, the viability stood at 108%.

For `CCN(CC)c1ccc(-c2nn3c(-c4cccnc4)nnc3s2)cc1`, the viability was 15.4%.

`Cc1ccc(NC(=O)CSc2nnc(-c3ccncc3)n2C)cc1C`: the viability was found to be 88.8%.

As for `O=C(Nc1ccc(Br)cc1F)c1sccc1-n1cccc1`, the viability turned out to be 81.7%.

Take `Cc1nc(CNS(=O)(=O)c2ccc3c(c2)OCCO3)cs1`: the viability amounted to 96.9%.

For the compound `CCOC(=O)c1[nH]c(C)c(C(=O)NCC2CCCO2)c1C` (stereo not given), the viability came out at 91.3%.

For `N#CC1=C(N)N(c2ccccc2)C2=C(C(=O)CCC2)C1c1cccs1` (stereo not given), the viability is 23.5%.

Take `COc1cccc(C(=O)n2cnnc2N)c1OC`: the viability stood at 83.1%.

In the case of `COC(=O)c1cc2oc(C)cc2n1CC(=O)Nc1ccc(C)c(C)c1`, the viability is 87.1%.

Take `O=C(CSCc1cnn(-c2ccccc2)c1-n1cccc1)NCC1CCCO1` (stereo not given): the viability was found to be 104%.

On to `N=c1c(C(=O)NCc2ccc3c(c2)OCO3)cc2c(=O)n3ccccc3nc2n1Cc1cccnc1`, for which the viability worked out at 79.3%.

Take `Cc1cc(Br)ccc1NC(=O)CCN1C(=O)c2ccncc2C1=O`: the viability was determined as 91.7%.

For `O=C1N2c3ccccc3CCc3cccc(c32)C1(O)C(F)(F)F` (stereo not given), the viability came to 95%.

Turning to `Cn1c(SCC(=O)Nc2ccc3c(c2)oc2ccccc23)nnc1-c1ccccc1`, the viability was 77.1%.

In the case of `CCOc1ccc(S(=O)(=O)Nc2cccc(Cl)c2)cc1`, the viability came out at 60.7%.

As to `Nn1c(CSc2nc3ccccc3o2)nnc1CSc1nc2ccccc2o1`, the viability worked out at 78.6%.

With `CC1=C(C(=O)OC2CCCCC2)C(c2cccnc2)n2ncnc2N1` (stereo not given), the viability is 90.4%.

As for `COC(=O)c1ccccc1NC(=O)C1CC(=O)N(c2ccccc2)C1` (stereo not given), the viability is 80.9%.

In the case of `O=C(c1ccc2c(c1)OCCO2)C1CCN(C(=O)c2ccc(F)cc2)CC1`, the viability is 99.9%.

In the case of `Cc1nc(=S)n(-c2ccccc2)[nH]1`, the viability was 105%.

With `CC(C)CC(=O)Nc1ccccc1-c1nnn(CC(=O)N2CCOCC2)n1`, the viability is 88.5%.

Consider `O=C(c1ccccc1)N1CCCCC(Sc2nnnn2-c2ccccc2)C1=O` (stereo not given), for which the viability stood at 91.1%.

For `CC(=O)Nc1ccccc1OCc1nnc(-c2cccs2)o1`, the viability was 82.1%.

Take `CCOc1ccc(CN2CCN(c3cc(C)nc4c5c(C)cc(C)nc5nn34)CC2)cc1`: the viability was found to be 92%.

As for `CCSc1nnc2c(n1)OC=Nc1ccc(Br)cc1-2`, the viability turned out to be 86.7%.

Consider `Cc1ccc2nc(SCC(=O)NCc3ccco3)c(C#N)cc2c1`, for which the viability is 69.7%.

On to `CCN(CC)c1ccc2cc(NC(=O)CCC(=O)O)c(=O)oc2c1`, for which the viability was found to be 108%.

In the case of `COc1ccc(CN(CC(=O)NCc2ccco2)C(=O)CCC(=O)Nc2nccs2)cc1`, the viability came out at 89.6%.

As to `CC(=O)c1cccc(NC(=O)N2C3CCC2CC(O)(c2cccnc2)C3)c1` (stereo not given), the viability worked out at 96.7%.

Turning to `Cc1nc2scc(-c3cccs3)c2c(=O)n1-n1cccc1`, the viability is 84.8%.

On to `NC1=NC(c2ccc(Br)cc2)n2c(nc3ccccc32)N1` (stereo not given), for which the viability was found to be 76.6%.

With `CSCC[C@@H](Nc1nc(-c2ccccc2)nc2c1oc1ccccc12)C(=O)O`, the viability was found to be 95.1%.

Consider `Cc1csc(SCC(=O)NC(=O)NCc2ccccc2)n1`, for which the viability amounted to 95.3%.

For `CCSc1ncc(C#N)c(=O)[nH]1`, the viability is 97.6%.

For `CCSc1nnc(NC(=O)CSc2ncccn2)s1`, the viability amounted to 84.5%.

With `COc1ccc(N2CCN(CCCNC(=O)C3(S(=O)(=O)c4ccc(Cl)cc4)CC3)CC2)cc1`, the viability is 96.1%.

For the compound `COc1ccc(OC)c(C2=NOC(C(=O)NCCN3CCOCC3)C2)c1` (stereo not given), the viability came to 85.3%.

Consider `COc1ccc(CN2CC(C(=O)NCc3ccccn3)CC2=O)cc1` (stereo not given), for which the viability came to 95.1%.

On to `c1ccc(-n2ncc3c(N4CCCCC4)ncnc32)cc1`, for which the viability is 65.1%.
